Each structure is given as a SMILES string. Records with an inconclusive call do not appear. Active and inactive are the calls of the source. Calls follow the shape of the dose curve; as a rule, active = well fitted inhibition curve with a large enough effect; inconclusive = small, poorly fitted or top-dose-only effect; inactive = flat fitted curve, though single readings scatter.

The test in a line: Confirmatory Assay for General miRNAs Modulators and/or Inhibitors/Activators of miR-21: second round cherrypicks. Particulars: HeLa miR-21 FLuc reporter, luciferase luminescence, 48 h; series mostly up to 38.3 µM. The text has this:
MLPCN Grant: 1 R21 NS059478-01 Assay Provider: Qihong Huang, The Wistar Institute NCGC Assay Overview: MicroRNAs (miRNAs) are endogenously encoded small (~20-25 nucleotides), nonprotein-coding RNAs that are involved in post-transcriptional repression of target messenger RNAs (mRNAs) (Le and Hannon, 2004). Estimated to be involved in the regulation of 30% of all protein-coding mRNAs (Filipowicz et al., 2008), miRNAs play a significant role in many biological processes including cellular differentiation and tissue development (Ghildiyal and Zamore, 2009).
NCGC Assay Protocol Summary: Reagents: HeLa cells stably expressing firefly luciferase (FLuc) under the control of a CMV promoter (upstream) and a miR-21 binding sequence directly downstream of the gene. These cells endogenously express miR-21. Control compounds used were compound C3 (provided by collaborator), N6-phenyladenosine (MP Biomedicals, 0215379625), and DMSO. Assay Summary: 6uL of HeLa miR-21-FLuc cells in assay buffer (DMEM, Invitrogen #21063-029; 10% FBS, HyClone #SH30071.03) were dispensed at 2000cells/well (3.3 x 10^5 cells/mL) into Greiner solid-white TC-treated 1536-well plates using a Multidrop Combi (Thermo Fisher Scientific). Plates were incubated for one hour at 37 degree Celsius, 95% humidity, 5% CO2. These assay plates were then treated with 23nL of compound or DMSO using a Kalypsys pin tool, which allows for delivery of a 24-point titration of each compound to the assay plate, with a final compound concentration ranging from approximately 40uM to 5pM. Assay plates were then incubated for 48 hours. After incubation, plates were allowed to come to RT for one hour prior to delivery of 3uL of 3X luciferase detection reagent. After a 15 minute incubation to allow for cell lysis, luciferase activity was measured using a ViewLux CCD imager (PerkinElmer), with an average exposure time of 2-12 seconds. Keywords: NIH Roadmap, MLPCN, MLSMR, qHTS, miR-21, microRNA, firefly luciferase, FLuc.
For the compound `CCOC(=O)C1CCN(C(=O)c2ccc(-n3ccc4ccccc43)s2)CC1`, the Potency is 11.3 µM (active).

With `O=C(Nc1sc2c(c1C(=O)NCc1ccco1)CCCC2)c1cc(=O)c2ccccc2o1`, the Potency is 5.65 µM (active).

Take `CC(C)c1cc(C(=O)Nc2cccnc2)no1`: the Potency was 3.18 µM (active).

For `CCC(CC)C(=O)Nc1nnc(S(=O)(=O)N2CCCCCC2)s1`, the Potency result was “inactive”.

Regarding `CC(=O)N1CCc2cc(CNC(=O)Cc3ccc(F)cc3)ccc21`, the Potency is 11.3 µM (active).

Turning to `O=C(NC1CCCCCC1)C1CCN(C(=O)N2CCOc3ccc(Cl)cc32)CC1`, the Potency result was “inactive”.

As to `Cc1cccc(NC(=O)Nc2ccc(Br)cc2)n1`, the Potency was 2.52 µM (active).

Regarding `Cc1ccc(NC(=O)c2ccc(-c3ccccc3)s2)cc1`, the Potency was 5.65 µM (active).

Take `CCC(C)C(=O)N1CCCC(c2nc(-c3cccs3)no2)C1` (stereo not drawn): the Potency is 12.6 µM (active).

As to `CCC(C)NC(=O)CCCn1c(=O)c2cccn2c2ccccc21` (stereo not drawn), the Potency entry is “inactive”.

For the compound `CN(c1ccccc1)S(=O)(=O)c1nnc(NC(=O)c2ccco2)s1`, the Potency result is “inactive”.

Regarding `COc1ccc(N2C(=O)c3ccccc3NC2c2ccc(OC)c(Cn3nnc4ccccc43)c2)cc1` (stereo not drawn), the Potency was 12.6 µM (active).

As for `Cc1ccc(-c2cc(C(=O)NCC3CCCO3)no2)cc1` (stereo not drawn), the Potency was 4.49 µM (active).

For `COc1ccc(Nc2nc(C)c3ccccc3n2)cc1`, the Potency was 6.34 µM (active).

As to `CC(=O)c1ccc(Oc2ncnc3c2oc2ccccc23)cc1`, the Potency is 4 µM (active).

`CC(=O)O[C@H]1C[C@@]2(C)[C@@H](C[C@@H](O)[C@H]3[C@@]4(C)CC[C@@H](O)[C@@H](C)C4CC[C@@]32C)/C1=C(\CCC=C(C)C)C(=O)O` (stereo partly drawn): the Potency result was “inactive”.

For the compound `CCc1cc(C(=O)Nc2ccccc2)cs1`, the Potency was 3.18 µM (active).

Regarding `COc1ccccc1N1CCN(C(=O)c2nc(-c3ccc(C)cc3)n3c2CCCCC3)CC1`, the Potency result is “inactive”.

`COCCNC(=O)c1ccc2c(c1)ncn2-c1ccc(F)c(F)c1`: the Potency is 22.5 µM (active).

`CCCCN1CCc2c([nH]c3ccccc23)C1=O`: the Potency was 12.6 µM (active).

As for `Cc1cc(C)c2c(N)c(C(=O)Nc3ccccc3C(F)(F)F)sc2n1`, the Potency is 20 µM (active).

`CCCOc1ccc(OC(=O)c2ccc(-c3ccc(CCC)cn3)cc2)cc1`: the Potency is 1.26 µM (active).

Regarding `C/C(=N/NC(=O)c1ccccc1)c1ccc(NC(=O)C(F)(F)F)cc1`, the Potency result is “inactive”.

In the case of `CCOC(=O)c1cccc(NC(=O)c2cc(CN3CCCC3)on2)c1`, the Potency is 1 µM (active).

As to `COC(=O)c1ccccc1NC(=O)Nc1cc(C(C)(C)C)on1`, the Potency is 5.65 µM (active).

For `Cc1ccccc1NC(=O)c1cc2c([nH]c1=O)CC(C)(C)CC2=O`, the Potency was 0.711 µM (active).

As to `CCC(=O)Nc1sc(C(=O)Nc2ccccc2)c(C)c1C(=O)OC`, the Potency was 2.25 µM (active).

Consider `Cc1ccc(C(=O)Nc2ccc3c(c2)ncn3C)cc1`, for which the Potency was 7.11 µM (active).

Source of the values: PubChem BioAssay AID493174 (National Center for Advancing Translational Sciences (NCATS), 2011).
